{
  "source": "PubChem BioAssay (Tox21)",
  "note": "Inconclusive results are not listed. Where a call stands in place of a potency, no number is given. The source made the active and inactive calls. Calls follow the shape of the dose curve; as a rule, active = well fitted activation curve with a large enough effect in the repeat runs; inconclusive = weak or mixed curves; inactive = flat fitted curve, though single readings scatter. Potency is read from the fitted curve at half-maximal effect.",
  "data": [
    {"experiment": "A CellTox Green Cytotoxicity Assay to monitor cytotoxicity in HepG2 cells - 24 hour (AID 1224878); also: nearly all actives have a fitted effect of over 45% in size", "details": "CellTox Green fluorescence; series mostly up to 76.8 µM", "excerpt": "National Center for Advancing Translational Sciences [NCATS]\nNIH Chemical Genomics Center [NCGC]\nU.S. Environmental Protection Agency [EPA]\nNational Institutes of Environmental Health Sciences [NIEHS]\nNational Toxicology Program [NTP]\nCell-based models are critical for drug discovery. Determining the natural cytotoxic effects resulting from test compounds is an essential research activity. A CellTox Green Cytotoxicity Assay to monitor cytotoxicity in real time of continues cell culture during 40 hours of the compound treatment was used to screen Tox21 10K library compounds in HepG2 cells. CellTox Green Cytotoxicity Assay is a nonlytic, homogeneous, biofluorescent method to measure cytotoxicity in cell culture after experimental manipulation. The assay system uses a proprietary asymmetric cyanine dye that is excluded from viable cells but preferentially stains the dead cell's DNA. […] Viable cells produce no appreciable increases in fluorescence. Therefore, the fluorescence signal produced by the binding interaction with dead cell DNA is proportional to cytotoxicity.\nThe mixture of HepG2 cell suspension and reagents were dispensed at 600cells/6 ul/well in 1536-well tissue culture treated black solid bottom plates using a Multidrop dispenser. After the assay plates were incubated at a 37 C/5% CO2 incubator for 5 hours, 23 nL of compounds dissolved in DMSO, positive and negative controls was transferred to the assay plate by a pintool work station. The plates were incubated at 37 C for 40 hours. The fluorescence intensity were measured at 0h, 8h, 16h, 24h, 32h and 40h time points using ViewLux plate reader during compound treatment.", "values": [
      {"compound": "SC1CCCC1", "Potency": "inactive"},
      {"compound": "NCCCOCCOCCOCCCN", "Potency": "inactive"},
      {"compound": "CC[C@H](C)[C@@H](C(=O)O)n1sc2ccccc2c1=O", "Potency": "inactive"},
      {"compound": "COC(=O)CSc1cc(N=c2sc(=O)n3n2CCCC3)c(F)cc1Cl", "Potency": "inactive"},
      {"compound": "O=C1Nc2cc(Cl)ccc2Oc2ccccc21", "Potency": "inactive"},
      {"compound": "Cc1occc1S", "Potency": "inactive"},
      {"compound": "O=C(O)C1CCC(C(=O)O)CC1", "note": "(stereo not given)", "Potency": "inactive"},
      {"compound": "Nc1ccc(C(=O)N2CC3CC(CN(Cc4ccccc4)C3)C2)cc1", "Potency": "inactive"},
      {"compound": "Oc1ccc2c(c1)OCO2", "Potency": "inactive"},
      {"compound": "O=C(c1ccccc1)c1ccc2n1CCC2C(=O)O", "note": "(stereo not given)", "Potency": "inactive"},
      {"compound": "COc1ccc(C(C)=O)cc1", "Potency": "inactive"},
      {"compound": "CC(CN)CCCN", "note": "(stereo not given)", "Potency": "inactive"},
      {"compound": "CN(C)C/C=C(/c1ccc(Br)cc1)c1cccnc1", "Potency": "inactive"},
      {"compound": "COCCOCCOCCOCCOC", "Potency": "inactive"},
      {"compound": "NCCCN(CCO)CCO", "Potency": "inactive"},
      {"compound": "C[C@H](CCC(=O)O)[C@H]1CC[C@H]2[C@@H]3[C@H](O)C[C@@H]4C[C@H](O)CC[C@]4(C)[C@H]3CC[C@]12C", "Potency": "inactive"},
      {"compound": "CC(C)c1ccccc1C(C)C", "Potency": "inactive"},
      {"compound": "CC(=O)OCCc1ccccc1", "Potency": "inactive"},
      {"compound": "O=C(O)COC(=O)Cc1ccccc1Nc1c(Cl)cccc1Cl", "Potency": "inactive"},
      {"compound": "Oc1ccc(Sc2ccc(O)cc2)cc1", "Potency": "inactive"},
      {"compound": "CCCCOCCOCCOCCOCCO", "Potency": "inactive"},
      {"compound": "CC(C)(C)c1cc(CO)cc(C(C)(C)C)c1O", "Potency": "inactive"},
      {"compound": "CC[C@H](C)[C@H](N)C(=O)O", "Potency": "inactive"},
      {"compound": "C=C(C)C(=O)OCCN(C)C", "Potency": "inactive"},
      {"compound": "COc1ccc2[nH]c(S(=O)Cc3ncc(C)c(OC)c3C)nc2n1", "note": "(stereo not given)", "Potency": "inactive"},
      {"compound": "Oc1ccc(O)c2c(O)cccc12", "Potency": "inactive"},
      {"compound": "CCCCCOC(=O)COc1cc(N2C(=O)C3=C(CCCC3)C2=O)c(F)cc1Cl", "Potency": "inactive"},
      {"compound": "Cn1sccc1=O", "Potency": "inactive"},
      {"compound": "O=C(Cl)c1c(Cl)cccc1Cl", "Potency": "inactive"},
      {"compound": "CCCCCCc1ccc(N)cc1", "Potency": "49 µM (active)"},
      {"compound": "CN1CCC[C@@H]1c1cccnc1", "Potency": "inactive"},
      {"compound": "C=CC(=O)OCCOC(=O)CCC(=O)O", "Potency": "inactive"},
      {"compound": "C=Cc1c(C)c2cc3[nH]c(cc4nc(cc5nc(cc1[nH]2)C(C)=C5CCC(=O)O)C(CCC(=O)O)=C4C)c(C)c3C=C", "Potency": "inactive"},
      {"compound": "OCCC1CCCCN1", "note": "(stereo not given)", "Potency": "inactive"},
      {"compound": "CC1=CC(=O)/C(=C(/C)O)C(=O)O1", "Potency": "inactive"},
      {"compound": "CCN(CC)CCNC(C(=O)OCCC(C)C)c1ccccc1", "note": "(stereo not given)", "Potency": "inactive"},
      {"compound": "CC(C)(C)c1ccc(OCC2CO2)cc1", "note": "(stereo not given)", "Potency": "inactive"},
      {"compound": "N#Cc1cc2ccccc2c2ccccc12", "Potency": "inactive"},
      {"compound": "CCCCC(CC)COCCCN", "note": "(stereo not given)", "Potency": "inactive"},
      {"compound": "COc1ccccc1OC(=O)Oc1ccccc1OC", "Potency": "inactive"}
    ]}
  ]
}
